Key:
Assay in all cases: DAPPL (digital affinity profiling via proximity ligation, sequencing); 10 mM Tris-HCl pH 7.5, 50 mM NaCl, 1 mM DTT, 4% glycerol, room temperature, 30 min; GST-TFs on glutathione beads, 16-mer random dsDNA library, 0.1% formaldehyde crosslink after washing; high values mean tight binding
FLI1 = target: T1, FLI1 (Homo sapiens, UniProt Q01543 1-452); details: protein: recombinant; tags: N-terminal GST; dsDNA, one strand shown
T1 sequence: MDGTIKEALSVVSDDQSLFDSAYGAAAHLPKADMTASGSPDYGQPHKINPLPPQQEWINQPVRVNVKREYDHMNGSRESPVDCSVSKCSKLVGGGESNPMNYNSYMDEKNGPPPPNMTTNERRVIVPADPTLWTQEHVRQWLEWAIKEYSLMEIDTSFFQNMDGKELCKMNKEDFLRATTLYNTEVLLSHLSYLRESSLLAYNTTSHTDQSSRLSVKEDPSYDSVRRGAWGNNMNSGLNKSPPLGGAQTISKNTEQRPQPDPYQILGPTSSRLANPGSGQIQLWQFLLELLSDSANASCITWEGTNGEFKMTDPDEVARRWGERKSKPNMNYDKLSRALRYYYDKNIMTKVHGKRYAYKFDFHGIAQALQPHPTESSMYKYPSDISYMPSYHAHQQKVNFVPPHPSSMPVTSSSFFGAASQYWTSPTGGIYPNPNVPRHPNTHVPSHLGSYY
Method in brief: (§1)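 The binding signal reported is, for every hexamer, its read frequency for a factor over its read frequency for the tag-only sample. Reads came from pools of yeast-expressed, GST-fused human transcription factors on glutathione beads, barcoded with DNA and mixed with that sample, which were incubated with 200 nmole of a random double-stranded 16-mer DNA library in Tris/NaCl/DTT/glycerol buffer at room temperature for 30 min. After washing, the pools were crosslinked with 0.1% formaldehyde, proximity-ligated with BsaI/T4 ligase for 1 h at 37 °C, PCR-amplified and sequenced on an Illumina NextSeq500.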

ELK1 = target: T2, ELK1 (Homo sapiens, UniProt P19419 1-428); details: protein: recombinant; tags: N-terminal GST; dsDNA, one strand shown
T2 sequence: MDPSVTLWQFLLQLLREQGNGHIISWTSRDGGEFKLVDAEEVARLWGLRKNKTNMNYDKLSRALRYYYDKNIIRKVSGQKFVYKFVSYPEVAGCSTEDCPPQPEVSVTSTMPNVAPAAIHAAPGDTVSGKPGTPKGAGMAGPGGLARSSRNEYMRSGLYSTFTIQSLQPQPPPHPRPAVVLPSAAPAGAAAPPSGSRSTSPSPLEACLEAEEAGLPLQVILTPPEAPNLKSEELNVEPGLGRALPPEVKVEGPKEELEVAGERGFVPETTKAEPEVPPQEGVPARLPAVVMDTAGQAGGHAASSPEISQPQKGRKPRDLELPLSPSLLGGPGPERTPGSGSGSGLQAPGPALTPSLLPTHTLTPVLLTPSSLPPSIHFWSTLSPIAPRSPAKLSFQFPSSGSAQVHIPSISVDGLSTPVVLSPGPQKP
Method in brief: as §1

GABPA = target: T3, GABPA (Homo sapiens, UniProt Q06546 1-454); details: protein: recombinant; tags: N-terminal GST; dsDNA, one strand shown
T3 sequence: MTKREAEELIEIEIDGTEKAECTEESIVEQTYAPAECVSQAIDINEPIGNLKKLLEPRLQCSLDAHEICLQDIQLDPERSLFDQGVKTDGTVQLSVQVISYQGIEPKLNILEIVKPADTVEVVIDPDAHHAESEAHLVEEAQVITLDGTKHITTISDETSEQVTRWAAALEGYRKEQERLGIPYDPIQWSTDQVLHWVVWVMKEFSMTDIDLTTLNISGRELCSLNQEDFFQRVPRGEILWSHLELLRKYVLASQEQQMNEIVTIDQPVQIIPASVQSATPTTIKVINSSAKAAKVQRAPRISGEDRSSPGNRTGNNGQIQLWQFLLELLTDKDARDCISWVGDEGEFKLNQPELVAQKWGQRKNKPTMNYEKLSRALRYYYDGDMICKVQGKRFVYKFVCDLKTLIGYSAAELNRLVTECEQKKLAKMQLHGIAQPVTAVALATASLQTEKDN
Method in brief: as §1

ERG = target: T4, ERG (Homo sapiens, UniProt P11308 1-479); details: protein: recombinant; tags: N-terminal GST; dsDNA, one strand shown
T4 sequence: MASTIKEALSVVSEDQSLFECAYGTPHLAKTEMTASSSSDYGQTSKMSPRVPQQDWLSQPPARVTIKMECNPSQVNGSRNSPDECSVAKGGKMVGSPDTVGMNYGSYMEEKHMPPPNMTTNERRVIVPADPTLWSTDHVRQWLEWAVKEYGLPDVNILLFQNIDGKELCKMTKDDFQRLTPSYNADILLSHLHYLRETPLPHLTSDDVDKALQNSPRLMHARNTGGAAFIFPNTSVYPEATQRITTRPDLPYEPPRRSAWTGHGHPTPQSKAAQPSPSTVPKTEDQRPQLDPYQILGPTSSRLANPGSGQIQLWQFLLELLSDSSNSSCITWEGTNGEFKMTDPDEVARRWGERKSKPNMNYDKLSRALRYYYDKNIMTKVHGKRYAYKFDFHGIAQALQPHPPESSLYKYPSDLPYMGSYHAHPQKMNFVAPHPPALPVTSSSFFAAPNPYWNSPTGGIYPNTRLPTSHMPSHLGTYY
Method in brief: as §1

ELF1 = ELF1 (Homo sapiens, UniProt P32519 1-619); details: protein: recombinant; tags: N-terminal GST; dsDNA, one strand shown
Method in brief: as §1

EHF = target: T5, EHF (Homo sapiens, UniProt Q9NZC4 1-300); details: protein: recombinant; tags: N-terminal GST; dsDNA, one strand shown
T5 sequence: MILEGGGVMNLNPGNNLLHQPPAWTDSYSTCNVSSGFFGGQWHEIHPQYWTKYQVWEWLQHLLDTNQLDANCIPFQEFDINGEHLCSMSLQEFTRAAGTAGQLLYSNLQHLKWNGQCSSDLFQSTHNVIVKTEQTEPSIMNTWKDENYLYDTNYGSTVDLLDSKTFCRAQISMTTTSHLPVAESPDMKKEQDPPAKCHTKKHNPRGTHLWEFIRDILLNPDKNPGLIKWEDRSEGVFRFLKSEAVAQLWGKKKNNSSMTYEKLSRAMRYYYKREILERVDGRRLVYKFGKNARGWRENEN
Method in brief: as §1

SPI1 = SPI1 (Homo sapiens, UniProt P17947 1-270); details: protein: recombinant; tags: N-terminal GST; dsDNA, one strand shown
Method in brief: as §1

SPIB = SPIB (Homo sapiens, UniProt Q01892 1-262); details: protein: recombinant; tags: N-terminal GST; dsDNA, one strand shown
Method in brief: as §1

ELK3 = target: T6, ELK3 (Homo sapiens, UniProt P41970 1-407); details: protein: recombinant; tags: N-terminal GST; dsDNA, one strand shown
T6 sequence: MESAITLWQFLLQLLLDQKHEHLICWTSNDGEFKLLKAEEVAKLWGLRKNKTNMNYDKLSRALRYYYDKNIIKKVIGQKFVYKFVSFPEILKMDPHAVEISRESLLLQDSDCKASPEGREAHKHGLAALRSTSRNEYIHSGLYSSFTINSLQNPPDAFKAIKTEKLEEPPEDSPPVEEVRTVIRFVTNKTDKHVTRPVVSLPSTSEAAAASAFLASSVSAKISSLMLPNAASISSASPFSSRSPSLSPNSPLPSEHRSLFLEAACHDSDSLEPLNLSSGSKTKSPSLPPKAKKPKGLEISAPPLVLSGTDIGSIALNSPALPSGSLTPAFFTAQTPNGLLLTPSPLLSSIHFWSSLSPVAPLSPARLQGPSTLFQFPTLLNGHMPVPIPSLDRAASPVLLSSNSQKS
Method in brief: as §1

FEV = target: T7, FEV (Homo sapiens, UniProt Q99581 1-238); details: protein: recombinant; tags: N-terminal GST; dsDNA, one strand shown
T7 sequence: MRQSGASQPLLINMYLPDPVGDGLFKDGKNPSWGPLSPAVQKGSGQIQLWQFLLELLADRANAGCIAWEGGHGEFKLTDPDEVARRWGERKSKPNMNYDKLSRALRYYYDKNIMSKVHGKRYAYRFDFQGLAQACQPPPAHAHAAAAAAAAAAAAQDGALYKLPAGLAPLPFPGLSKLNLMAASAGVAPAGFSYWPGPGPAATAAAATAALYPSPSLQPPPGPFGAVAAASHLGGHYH
Method in brief: as §1

ETV5 = ETV5 (Homo sapiens, UniProt P41161 1-510); details: protein: recombinant; tags: N-terminal GST; dsDNA, one strand shown
Method in brief: as §1

HSF1 = HSF1 (Homo sapiens, UniProt Q00613 1-529); details: protein: recombinant; tags: N-terminal GST; chain copies: 3; dsDNA, one strand shown
Method in brief: as §1

SPIC = target: T8, SPIC (Homo sapiens, UniProt Q8N5J4 1-248); details: protein: recombinant; tags: N-terminal GST; dsDNA, one strand shown
T8 sequence: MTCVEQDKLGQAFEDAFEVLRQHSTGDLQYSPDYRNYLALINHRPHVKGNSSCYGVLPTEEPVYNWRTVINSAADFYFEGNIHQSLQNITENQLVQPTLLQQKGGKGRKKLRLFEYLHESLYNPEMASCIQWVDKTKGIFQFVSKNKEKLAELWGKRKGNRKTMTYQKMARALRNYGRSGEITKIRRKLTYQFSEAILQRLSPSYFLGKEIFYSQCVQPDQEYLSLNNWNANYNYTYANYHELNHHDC
Method in brief: as §1

ELF4 = ELF4 (Homo sapiens, UniProt Q99607 1-663); details: protein: recombinant; tags: N-terminal GST; dsDNA, one strand shown
Method in brief: as §1

ELK4 = target: T9, ELK4 (Homo sapiens, UniProt P28324-2 1-405); details: protein: recombinant; tags: N-terminal GST; dsDNA, one strand shown
T9 sequence: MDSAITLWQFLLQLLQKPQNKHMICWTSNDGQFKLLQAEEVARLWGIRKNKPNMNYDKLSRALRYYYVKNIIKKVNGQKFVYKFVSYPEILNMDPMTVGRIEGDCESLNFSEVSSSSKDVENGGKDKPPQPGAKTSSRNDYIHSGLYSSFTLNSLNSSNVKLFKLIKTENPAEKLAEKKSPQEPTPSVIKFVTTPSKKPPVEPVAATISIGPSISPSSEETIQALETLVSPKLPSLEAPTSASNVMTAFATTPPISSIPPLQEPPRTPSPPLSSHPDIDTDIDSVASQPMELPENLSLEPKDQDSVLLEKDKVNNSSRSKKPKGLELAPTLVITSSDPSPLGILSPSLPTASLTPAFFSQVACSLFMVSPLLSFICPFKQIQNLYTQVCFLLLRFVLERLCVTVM
Method in brief: as §1

ETV2 = target: T10, ETV2 (Homo sapiens, UniProt O00321 1-342); details: protein: recombinant; tags: N-terminal GST; dsDNA, one strand shown
T10 sequence: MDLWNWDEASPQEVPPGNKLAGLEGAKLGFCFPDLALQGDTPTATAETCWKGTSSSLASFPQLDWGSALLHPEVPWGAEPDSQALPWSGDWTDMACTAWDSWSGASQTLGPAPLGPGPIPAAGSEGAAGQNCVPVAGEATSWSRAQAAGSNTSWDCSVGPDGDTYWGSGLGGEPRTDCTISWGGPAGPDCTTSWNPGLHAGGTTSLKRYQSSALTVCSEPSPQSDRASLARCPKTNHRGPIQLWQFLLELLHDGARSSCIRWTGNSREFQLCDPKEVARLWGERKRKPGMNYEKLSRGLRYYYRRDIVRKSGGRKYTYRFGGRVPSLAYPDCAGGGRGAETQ
Method in brief: as §1

ELF3 = target: T11, ELF3 (Homo sapiens, UniProt P78545 1-371); details: protein: recombinant; tags: N-terminal GST; dsDNA, one strand shown
T11 sequence: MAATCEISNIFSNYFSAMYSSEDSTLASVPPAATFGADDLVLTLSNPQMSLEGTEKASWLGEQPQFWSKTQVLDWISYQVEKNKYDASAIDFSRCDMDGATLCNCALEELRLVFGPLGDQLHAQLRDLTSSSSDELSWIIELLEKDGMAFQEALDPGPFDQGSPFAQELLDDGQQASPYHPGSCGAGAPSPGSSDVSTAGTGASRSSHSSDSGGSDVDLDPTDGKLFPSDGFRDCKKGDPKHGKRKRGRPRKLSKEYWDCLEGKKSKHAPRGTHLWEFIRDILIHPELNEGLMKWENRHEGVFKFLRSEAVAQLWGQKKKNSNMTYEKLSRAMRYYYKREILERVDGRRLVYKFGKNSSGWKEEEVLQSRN
Method in brief: as §1

CRX = CRX (Homo sapiens, UniProt O43186 1-299); details: protein: recombinant; tags: N-terminal GST; dsDNA, one strand shown
Method in brief: as §1

ETV1 = ETV1 (Homo sapiens, UniProt P50549 1-477); details: protein: recombinant; tags: N-terminal GST; dsDNA, one strand shown
Method in brief: as §1

Sequence of ELF4 (Q99607 whole entry): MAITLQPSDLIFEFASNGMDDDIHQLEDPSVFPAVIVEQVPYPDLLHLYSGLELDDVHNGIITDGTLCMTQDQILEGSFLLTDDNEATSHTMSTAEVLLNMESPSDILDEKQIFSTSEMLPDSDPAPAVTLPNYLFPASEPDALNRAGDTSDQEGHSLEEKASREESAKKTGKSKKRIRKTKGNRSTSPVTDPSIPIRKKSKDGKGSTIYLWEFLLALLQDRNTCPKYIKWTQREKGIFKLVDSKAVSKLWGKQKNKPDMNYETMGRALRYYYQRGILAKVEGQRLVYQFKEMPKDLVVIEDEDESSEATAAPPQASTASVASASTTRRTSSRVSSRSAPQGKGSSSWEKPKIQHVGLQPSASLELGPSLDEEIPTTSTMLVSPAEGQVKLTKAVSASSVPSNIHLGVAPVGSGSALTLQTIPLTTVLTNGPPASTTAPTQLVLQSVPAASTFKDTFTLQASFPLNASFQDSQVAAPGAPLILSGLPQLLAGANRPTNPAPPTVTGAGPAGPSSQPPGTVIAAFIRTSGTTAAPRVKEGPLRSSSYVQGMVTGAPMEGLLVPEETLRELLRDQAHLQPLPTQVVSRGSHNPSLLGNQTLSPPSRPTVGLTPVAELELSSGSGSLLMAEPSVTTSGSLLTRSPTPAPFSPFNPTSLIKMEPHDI
Sequence of CRX (O43186 whole entry): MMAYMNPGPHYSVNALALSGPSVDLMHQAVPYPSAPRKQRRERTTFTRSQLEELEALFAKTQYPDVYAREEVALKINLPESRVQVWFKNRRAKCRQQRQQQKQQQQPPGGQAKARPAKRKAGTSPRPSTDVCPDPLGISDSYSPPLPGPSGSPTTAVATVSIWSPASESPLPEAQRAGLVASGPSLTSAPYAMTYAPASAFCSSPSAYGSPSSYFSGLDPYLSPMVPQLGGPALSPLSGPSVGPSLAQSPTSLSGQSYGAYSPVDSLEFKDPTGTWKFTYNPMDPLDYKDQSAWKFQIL
Sequence of ETV1 (P50549 whole entry): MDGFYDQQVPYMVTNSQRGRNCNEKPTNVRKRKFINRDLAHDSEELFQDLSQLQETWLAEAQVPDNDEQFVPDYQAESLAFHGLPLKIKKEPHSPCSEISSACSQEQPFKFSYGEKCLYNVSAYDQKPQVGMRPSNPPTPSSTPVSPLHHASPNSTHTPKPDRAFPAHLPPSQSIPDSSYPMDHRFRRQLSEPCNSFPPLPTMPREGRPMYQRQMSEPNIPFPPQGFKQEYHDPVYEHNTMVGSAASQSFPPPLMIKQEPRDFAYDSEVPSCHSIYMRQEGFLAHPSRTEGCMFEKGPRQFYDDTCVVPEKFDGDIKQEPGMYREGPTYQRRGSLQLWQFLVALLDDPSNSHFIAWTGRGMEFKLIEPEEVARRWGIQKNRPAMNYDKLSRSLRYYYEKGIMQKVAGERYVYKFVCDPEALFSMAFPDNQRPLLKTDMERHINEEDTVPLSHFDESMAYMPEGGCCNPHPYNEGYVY
Sequence of HSF1 (Q00613 whole entry): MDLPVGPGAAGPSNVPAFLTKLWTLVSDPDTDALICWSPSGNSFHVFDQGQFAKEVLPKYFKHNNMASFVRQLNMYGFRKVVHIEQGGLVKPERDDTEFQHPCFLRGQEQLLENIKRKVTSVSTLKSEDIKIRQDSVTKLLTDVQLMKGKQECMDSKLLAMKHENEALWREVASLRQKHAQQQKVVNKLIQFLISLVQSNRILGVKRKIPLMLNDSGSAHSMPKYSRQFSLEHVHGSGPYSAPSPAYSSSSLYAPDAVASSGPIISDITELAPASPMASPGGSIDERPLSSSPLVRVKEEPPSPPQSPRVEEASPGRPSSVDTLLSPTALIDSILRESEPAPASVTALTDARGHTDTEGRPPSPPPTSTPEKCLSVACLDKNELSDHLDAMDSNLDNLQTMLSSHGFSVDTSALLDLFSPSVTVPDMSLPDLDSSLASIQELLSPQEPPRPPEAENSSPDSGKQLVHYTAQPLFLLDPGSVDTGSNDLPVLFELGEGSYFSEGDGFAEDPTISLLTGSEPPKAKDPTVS
Sequence of ELF1 (P32519 whole entry): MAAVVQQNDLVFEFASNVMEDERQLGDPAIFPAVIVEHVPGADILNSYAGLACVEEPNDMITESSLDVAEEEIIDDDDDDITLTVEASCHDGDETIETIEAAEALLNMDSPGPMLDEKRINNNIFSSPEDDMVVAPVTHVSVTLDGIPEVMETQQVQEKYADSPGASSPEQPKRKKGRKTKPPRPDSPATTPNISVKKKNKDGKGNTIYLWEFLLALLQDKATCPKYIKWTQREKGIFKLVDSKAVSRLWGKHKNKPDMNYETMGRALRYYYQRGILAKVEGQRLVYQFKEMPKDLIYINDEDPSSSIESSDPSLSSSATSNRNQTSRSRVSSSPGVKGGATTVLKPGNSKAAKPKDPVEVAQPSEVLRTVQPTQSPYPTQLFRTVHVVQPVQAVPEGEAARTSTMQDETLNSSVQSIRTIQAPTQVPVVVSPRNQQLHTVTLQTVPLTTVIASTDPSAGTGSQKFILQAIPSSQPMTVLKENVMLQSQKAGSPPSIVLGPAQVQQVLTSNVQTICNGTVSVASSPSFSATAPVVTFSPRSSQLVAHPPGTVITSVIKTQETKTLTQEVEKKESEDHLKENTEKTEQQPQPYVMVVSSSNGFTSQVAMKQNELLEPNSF
Sequence of ETV5 (P41161 whole entry): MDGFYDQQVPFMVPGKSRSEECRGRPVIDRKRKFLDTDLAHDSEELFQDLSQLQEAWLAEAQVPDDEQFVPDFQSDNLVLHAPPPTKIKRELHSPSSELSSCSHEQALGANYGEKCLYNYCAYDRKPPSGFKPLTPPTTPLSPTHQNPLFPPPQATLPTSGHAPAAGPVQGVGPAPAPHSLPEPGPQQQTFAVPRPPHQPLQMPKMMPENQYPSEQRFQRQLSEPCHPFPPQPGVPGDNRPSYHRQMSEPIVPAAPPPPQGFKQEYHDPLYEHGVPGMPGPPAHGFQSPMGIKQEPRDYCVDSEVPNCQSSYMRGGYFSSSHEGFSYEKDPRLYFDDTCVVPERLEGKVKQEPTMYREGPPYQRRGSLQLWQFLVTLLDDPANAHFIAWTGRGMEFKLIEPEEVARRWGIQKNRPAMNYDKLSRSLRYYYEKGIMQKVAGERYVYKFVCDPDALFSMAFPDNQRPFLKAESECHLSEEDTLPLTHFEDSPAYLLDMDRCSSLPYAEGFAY
Sequence of SPIB (Q01892 whole entry): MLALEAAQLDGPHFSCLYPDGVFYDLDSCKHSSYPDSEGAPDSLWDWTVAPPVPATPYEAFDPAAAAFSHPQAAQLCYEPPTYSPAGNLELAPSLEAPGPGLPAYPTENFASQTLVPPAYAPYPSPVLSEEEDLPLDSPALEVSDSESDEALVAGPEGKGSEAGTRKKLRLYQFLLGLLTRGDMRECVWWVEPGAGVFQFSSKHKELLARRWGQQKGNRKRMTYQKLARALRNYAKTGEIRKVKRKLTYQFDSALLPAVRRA

## ATGAAT
FLI1
  binding signal: 1.16 fold enrichment (6-mer frequency, TF over GST control)
ELK1
  binding signal: 1.16 fold enrichment (6-mer frequency, TF over GST control)
GABPA
  binding signal: 1.2 fold enrichment (6-mer frequency, TF over GST control)
ERG
  binding signal: 1.11 fold enrichment (6-mer frequency, TF over GST control)
ELF1
  binding signal: 1.07 fold enrichment (6-mer frequency, TF over GST control)
EHF
  binding signal: 1.14 fold enrichment (6-mer frequency, TF over GST control)
SPI1
  binding signal: 1.15 fold enrichment (6-mer frequency, TF over GST control)
SPIB
  binding signal: 1.23 fold enrichment (6-mer frequency, TF over GST control)
ELK3
  binding signal: 1.12 fold enrichment (6-mer frequency, TF over GST control)
FEV
  binding signal: 1.07 fold enrichment (6-mer frequency, TF over GST control)
ETV5
  binding signal: 1.1 fold enrichment (6-mer frequency, TF over GST control)
HSF1
  binding signal: 1.19 fold enrichment (6-mer frequency, TF over GST control)
SPIC
  binding signal: 1.31 fold enrichment (6-mer frequency, TF over GST control)
ELF4
  binding signal: 1.14 fold enrichment (6-mer frequency, TF over GST control)
ELK4
  binding signal: 1.13 fold enrichment (6-mer frequency, TF over GST control)
ETV2
  binding signal: 1.04 fold enrichment (6-mer frequency, TF over GST control)
ELF3
  binding signal: 1.08 fold enrichment (6-mer frequency, TF over GST control)
CRX
  binding signal: 1.2 fold enrichment (6-mer frequency, TF over GST control)
ETV1
  binding signal: 1.16 fold enrichment (6-mer frequency, TF over GST control)
